Reference: the supplement of paper PMC6555819

Assays:
Experiment in all cases: PBM binding z-score (relative to random genomic background probes); higher = stronger binding; sequences stand for … in GC…GCGATTGACAGCGTAGAATGAAGG
[1] = system: PPARg:RXRa DBDmut IVT, anti-RXR (DBD mutation: RXRa K156A/R161A, NR concentration 270 nM, RXRa partner concentration 90 nM)
Outline: (§1)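 The probes on custom Agilent 4×180K protein-binding microarrays were double-stranded, with 34-nt variable regions bearing direct-repeat seeds, single-nucleotide variants, half-site ablations and random human genomic background sequences. Incubation lasted 1 h with ligand-free nuclear receptor dimers in PBS pH 7.4, 2% milk, 0.02% Triton X-100, 1 mM DTT, 0.2 mg/mL BSA and 0.4 mg/ml salmon testes DNA. Antibodies against each partner (one per run) detected bound dimers, and fluorescence scans were regression-normalized. Binding z-scores take the random background probes as reference.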

[2] = system: PPARg:RXRa IVT, anti-PPARg (NR concentration 270 nM, RXRa partner concentration 90 nM)
Outline: as §1

[3] = system: PPARg DBDmut:RXRa IVT, anti-PPARg (DBD mutation: PPARg1 K132A/R137A, NR concentration 270 nM, RXRa partner concentration 90 nM)
Outline: as §1

[4] = system: PPARg DBDmut IVT, anti-PPARg (DBD mutation: PPARg1 K132A/R137A, NR concentration 270 nM)
Outline: as §1

[5] = system: PPARg homodimer (NR concentration 180 nM)
Outline: as §1

[6] = system: PXR:RXRa (NR concentration 270 nM, RXRa partner concentration 90 nM)
Outline: as §1

[7] = system: PXR homodimer (NR concentration 270 nM)
Outline: as §1

[8] = system: RARa:RXR (NR concentration 270 nM, RXRa partner concentration 90 nM)
Outline: as §1

[9] = system: RARa homodimer (NR concentration 270 nM)
Outline: as §1

[10] = system: RARb:RXRa (NR concentration 270 nM, RXRa partner concentration 90 nM)
Outline: as §1

| Sequence | PBM binding z-score [1] | PBM binding z-score [2] | PBM binding z-score [3] | PBM binding z-score [4] | PBM binding z-score [5] | PBM binding z-score [6] | PBM binding z-score [7] | PBM binding z-score [8] | PBM binding z-score [9] | PBM binding z-score [10] |
| --- | --- | --- | --- | --- | --- | --- | --- | --- | --- | --- |
| CCTATTAGTTGACCATAAAGGCAACCGAAGCTCG | 0.277 | 0.572 | 0.612 | 1.06 | 1.55 | 0.343 | 1.08 | 0.436 | 2.45 | 0.404 |
| TCGAGTATGTTAGGGGCATTCAGAATGGCGTCGA | 0.969 | -0.000912 | -0.506 | -1.16 | -0.24 | 0.712 | 0.579 | 0.48 | 0.135 | 0.606 |
| CAAACTAGGTCACCGGAAGGTTAAAGTCCGCATG | 8.22 | 9.06 | 2.44 | 1.44 | 3.7 | 3.98 | 0.858 | 5.18 | 0.971 | 4.78 |
| ACTAGCAGGCCAAGCTTGGGTCACTCAAACAAAG | 1.14 | 0.724 | -0.775 | -0.566 | 0.296 | 0.742 | -0.908 | 1.66 | -1.21 | 1.77 |
| TATACAGGGTCAAAGGCCAGACTACGAATGTCGA | 2.56 | 5.03 | 3.07 | 1.98 | 2.4 | 4.42 | 0.626 | 6.23 | 1.41 | 4.56 |
| CGTCCAAGGTCAGAGAGGTCAGCGAATGCCGAGT | 3.1 | 3.68 | -0.551 | -0.132 | 3.56 | 6.27 | 10.9 | 6.31 | 2.51 | 5.22 |
| CCTACTGGGCCAAGGTGATTGATCAGTCAAAGCA | 3.98 | 3.6 | -0.461 | -1.01 | -0.0957 | -0.771 | -0.714 | -0.606 | -1.01 | 0.182 |
| TAGCCTAGGTCATGCGTGCCAGTATAGTGTCGGC | 1.88 | 3.12 | 0.14 | 0.765 | 1.62 | 1.51 | -0.776 | 2.65 | -0.307 | 3.77 |
| CCTCGTAGGACAGAAGGTCAGAGCTGTCCGCTTT | 0.395 | 0.358 | -0.69 | -1.03 | 1.25 | 1.47 | -0.0848 | 2.1 | -0.0313 | 3.02 |
| GCTAGCAGGCCATTTGGATCACTCAATGACGGGC | 0.765 | 0.13 | -0.26 | -0.878 | -0.828 | -0.802 | -0.249 | -0.562 | -0.338 | 0.151 |
| CCGACCGGGGCATAAGGTTACCATAAGCCAGCCC | 0.165 | 0.416 | -0.828 | -1.51 | 0.811 | 0.533 | -0.0926 | 1.79 | -0.565 | 1.8 |
| TCTGGTAGATCAATAGAGGTTAAGAAAGTGCGCT | 1.4 | 0.577 | 0.241 | 0.106 | 0.418 | 3 | 0.367 | 1.75 | 0.0136 | 0.93 |
| AATACAGGGTCACTAGGGCAGAGTAGGTACGAAT | 4.88 | 6.25 | 2.07 | 2.29 | 3.08 | 3.51 | 1.1 | 4.65 | 1.32 | 4.27 |
| CAAACTAGGTCAAGAGGTCCAAGTCCGCTTCCCG | 8.55 | 8.32 | 1.57 | 0.903 | 1.86 | 1.58 | 0.285 | 2.21 | 0.1 | 4.02 |
| TCTTGTAGATCAAGCAGGTTAAGTAAGCCTGAGT | 1.68 | 0.377 | 0.298 | -0.27 | 0.192 | 0.295 | 0.247 | 0.198 | -0.203 | 0.138 |
| CCGACTGGGGCACGGTTACCATAACGCACAGCCA | 3.83 | 4.42 | -0.407 | -0.566 | 0.044 | -0.353 | -0.44 | -0.139 | -0.261 | 1.06 |
| CCTTACGGGTCACTGACAGGTTACAGCATTTGGA | 3.39 | 4.02 | 0.114 | -0.264 | 2.85 | 3.59 | 0.0317 | 4.5 | 0.367 | 4.06 |
| ATATGTATGTTAGCTGGGGTCATTCAGACTAGGC | 2.2 | 2.3 | 1.51 | 1.76 | 1.82 | 5.63 | 2.99 | 5.55 | 0.578 | 2.6 |
| CGAACTAGGTCATTGACCGGACAGTGAATAGTAA | 8.08 | 8.12 | 0.655 | 0.319 | 0.696 | 1.2 | -0.102 | 1.93 | 0.169 | 3.61 |
| TCTAGTTGGTCAAAGGTCCCACACTCGAAATGCG | 2.94 | 3.27 | 0.799 | 1.15 | 1.16 | 0.98 | -0.0577 | 1.49 | 1.06 | 1.67 |
| ACTAGCAGGCCAAGGGTCACTCATGATTAGTCCG | 1.25 | 3.63 | 0.294 | -0.197 | 2.62 | 3 | -0.0152 | 4.04 | 0.642 | 3.41 |
| CATCCAGGGTCAGCTAGGCCAGAGTAGGGACGGC | 0.695 | 2.52 | 0.576 | 0.124 | 1.54 | 2.31 | -0.182 | 3.25 | 0.407 | 4.03 |
| GTACAAAGGTGAATAGGTCGTTGATGAGTAGGCG | 2.92 | 4.14 | 1.72 | 0.526 | 2.64 | 2.15 | 0.501 | 3.42 | 1.23 | 3.49 |
| CCGAGTAAGTTATGGGGCATTCAGGCAACGGTGA | 0.876 | 0.12 | 0.0533 | -0.856 | 0.399 | -0.507 | -0.558 | -0.445 | -0.0178 | -0.111 |
